Reference: PubChem BioAssay AID652057 (Broad Institute, 2013)
The whole screen tested about 1,400 compounds, of which about 1,000 (71%) were called active. No rule for the calls is given here. The set was probably picked from earlier hits. Not all results are given here. Measured potencies and affinities stand elsewhere.

test: inhibitors of HIV Env-driven cell fusion, dose response, cherry-pick (AID 652057); settings: HeLa-JRFL Env/CEM21 cell fusion, luciferase; series mostly up to 35 µM

Activity change, negative = inhibition, inactive:
Cc1ccc(C(=O)NCc2ccccn2)cc1S(=O)(=O)N1CCCCC1
CCCn1c(=S)[nH]c2cc(C(=O)N3CCCC(C(=O)OCC)C3)ccc2c1=O (configuration not stated)
CN(C(=O)c1cccc(NC(=O)Cc2cccc(NC(=O)C3CCCN(C(=O)C4CCC4)C3)c2)c1)C1CCC1 (configuration not stated)
COc1ccc(S(=O)(=O)NC[C@@H]2CC[C@H]3[C@H](CN3Cc3cc(F)ccc3F)O2)cc1
COCC(C)n1c(-c2ccc3c(c2)NC(=O)CO3)csc1=Nc1ccc(OC(F)F)cc1 (configuration not stated)
C[C@@H]1CN([C@H](C)CO)C(=O)c2cccc(NS(=O)(=O)c3cn(C)cn3)c2O[C@H]1CN(C)C(=O)Nc1ccc(F)cc1
O=C(N/N=C/c1ccc(-n2ccnc2)cc1)c1cccs1
Cc1ccc(NC(=O)c2ccc(CN3CCc4ccccc4C3)cc2)cc1
O=C(Nc1ccc(S(=O)(=O)N2CCCC2)cc1)c1ccc(CN2CCOCC2)cc1
C=C(C)CN(CC)c1nc(N)c2c(N)nc3c(c2c1C#N)CC(=O)N3C12CC3CC(CC(C3)C1)C2
CCc1nc(N2CCCCC2C)c2oc3ccccc3c2n1 (configuration not stated)
CCOc1ccc2c(c1)-c1c(ssc1=S)C(C)(C)N2C(=O)c1ccco1
O=C(COC(=O)c1cccc(S(=O)(=O)N2CCOCC2)c1)NCc1ccccc1
CC(C)OCCCNc1ncnc2c1[nH]c1ccccc12
Cc1ccccc1OCCCCn1cnc2ccccc21
COCC(=O)Nc1ccc2c(c1)C(=O)N(C)C[C@@H](OC)[C@H](C)CN(C(C)=O)[C@H](C)CO2
CCN(CC)CCN(C(=O)c1cc(Cl)sc1Cl)c1nc2cc3c(cc2s1)OCO3
COc1ccccc1CNC(=O)C[C@H]1C[C@@H]2c3cc(NC(=O)c4cccnc4)ccc3O[C@@H]2[C@@H](CO)O1
O=C(Nc1cccc(F)c1)N[C@@H]1CC[C@H](CCNS(=O)(=O)c2cccc(Cl)c2)O[C@@H]1CO
COc1cccc(CNC(=O)C[C@@H]2C=C[C@H](NC(=O)C3CCC3)[C@H](CO)O2)c1
CCS(=O)(=O)N[C@H]1CC[C@@H](CC(=O)NCc2ccc(Cl)cc2)O[C@@H]1CO
O=C(C[C@@H]1C=C[C@@H](NC(=O)Nc2ccc3c(c2)OCO3)[C@H](CO)O1)NCc1ccc(F)cc1
O=C(C[C@H]1C[C@@H]2c3cc(NC(=O)C4CCOCC4)ccc3O[C@@H]2[C@@H](CO)O1)NCc1ccccc1F
C[C@@H]1CN([C@H](C)CO)C(=O)c2cccc(NS(=O)(=O)c3ccc(Cl)cc3)c2O[C@H]1CN(C)CC1CCCCC1
COC(=O)c1ccc(NC(=O)c2ccc(CN3CCOCC3)cc2)cc1
OC1(c2ccc(OC(F)F)cc2)CSC(=Nc2cccnc2)N1C1CC1 (configuration not stated)
Cc1cc(Cl)c(S(=O)(=O)N2CCCC2)cc1OCC(=O)NC1CCCCC1
COCCCn1c(-c2ccc(S(=O)(=O)N3CCOCC3)cc2)csc1=Nc1ccccc1
CN(C)S(=O)(=O)c1ccc(C(=O)Nc2nc(-c3cccs3)cs2)cc1
CCCC(=O)Nc1ccc2c(c1)C(=O)N(C)C[C@@H](OC)[C@@H](C)CN(Cc1nccs1)[C@@H](C)CO2
COCC(=O)Nc1ccc2c(c1)C(=O)N(C)C[C@@H](OC)[C@@H](C)CN(C)[C@H](C)CO2
C=CC[n+]1c(-c2ccc(C)cc2)csc1NNC(=O)Nc1ccccc1
NC(=S)c1ccc(OCCCc2ccccc2)cc1
O=C1c2cccc(OCc3ccc(F)cc3)c2CCN1Cc1ccccc1
O=C(C[C@H]1C[C@@H]2c3cc(NC(=O)C4CCC4)ccc3O[C@@H]2[C@@H](CO)O1)NCc1ccc2c(c1)OCO2
C=CCOc1c(Br)cc(CNc2ccc(NC(=O)C(C)C)c(OC)c2)cc1OC
CC1(C)N=C(N)N=C(N)N1CCCCc1ccccc1
COc1cc(-c2c(-c3cc(OC)c(OC)c(OC)c3)noc2C)ccc1F
O=C(CNC(=O)c1cccc(-n2cccc2)c1)Nc1ccccc1Br
COc1ccccc1S(=O)(=O)Nc1ccc2c(c1)C(=O)N(C)C[C@@H](OC)[C@@H](C)CN[C@@H](C)CO2
CCCNC(=O)C[C@H]1C[C@H]2c3cc(NC(=O)CN(C)C)ccc3O[C@H]2[C@@H](CO)O1
COc1ccc(NC(=O)c2ccc(Cl)c(S(=O)(=O)N3CCc4ccccc4C3)c2)cn1
O=C(Nc1ccc(F)cc1)Nc1ccc2c(c1)[C@@H]1C[C@H](CC(=O)N3CCCCC3)O[C@@H](CO)[C@@H]1O2
COc1ccccc1Oc1ccc(S(=O)(=O)NCc2ccccn2)cc1
O=C(Nc1ccc(Oc2ccccc2)cc1)c1csc([C@H]2C[C@H](O)[C@@H](CO)O2)n1
COc1ccc(OC)c(-c2cc(C(=O)Nc3c(C)nn(Cc4ccc(Cl)cc4)c3C)no2)c1
CCCCS(=O)(=O)N1CCN(C(=O)C(=O)c2cccc(C(F)(F)F)c2)CC1
CCS(=O)(=O)Nc1ccc2c(c1)C(=O)N(C)C[C@H](OC)[C@@H](C)CN(C(=O)C1CCC1)[C@H](C)CO2
CN(C)Cc1cn(CC[C@@H]2CC[C@H](N)[C@H](CO)O2)nn1
Nc1nonc1C(=O)NCCNCc1cc(Br)ccc1OCc1ccccc1F
CN1CCN(C(=O)C[C@H]2C[C@@H]3c4cc(NS(C)(=O)=O)ccc4O[C@@H]3[C@H](CO)O2)CC1
O=C(Nc1ccc(C(=O)OC2CCCCC2)cc1)c1ccncc1
CCCCOc1ccc(S(=O)(=O)Nc2cccnc2)cc1
C[C@H](CO)N1C[C@H](C)[C@@H](CN(C)C(=O)Nc2cccc3ccccc23)OCCCC[C@H](C)Oc2ccc(N(C)C)cc2C1=O
C[C@H]1CN([C@@H](C)CO)C(=O)c2cccc(NC(=O)c3ccncc3)c2O[C@@H]1CN(C)C(=O)Nc1cccc2ccccc12
O=C(C[C@@H]1C[C@H]2c3cc(NC(=O)Nc4ccccc4)ccc3O[C@H]2[C@H](CO)O1)NCc1cccnc1
O=C(NCc1cccnc1)c1c[nH]c2cc3c(cc2c1=O)OCCO3
